Inconclusive results are not listed. Calls of active or inactive are those of the source. The call rests on the fitted dose curve; in most records, active means well fitted cell-killing curve with a large enough effect; inconclusive means small, poorly fitted or top-dose-only effect, or effect the other way; inactive means flat fitted curve, though single readings scatter. Where a SMILES comes first, the peptide text is derived from it. [ ]: non-standard residue; d: D form. PhLac = O=C(O)[CH](O)Cc1ccccc1; NMeV = CN[CH](C(=O)O)C(C)C
Tests used:
Experiment in all cases: Primary qHTS to identify gynecologic anti-cancer compounds using libraries of approved drugs and bioactive compounds (AID 1345084); further: nearly all actives have a fitted effect of over 55% in size
[1] = system: CAOV3; conditions: Gynecologic cancer cell panel viability, ATPlite luminescence, 48 h; series mostly up to 57.5 µM
Method in brief: (§1)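 Cytotoxicity screen measuring ATP content by luciferase luminescence. Each compound is applied at five concentrations for 48 h at 37 C with 5% CO2.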

[2] = system: CASKI; conditions: Gynecologic cancer cell panel viability, ATPlite luminescence, 48 h; series mostly up to 57.5 µM
Method in brief: as §1

[3] = system: Es-2; conditions: Gynecologic cancer cell panel viability, ATPlite luminescence, 48 h; series mostly up to 57.5 µM
Method in brief: as §1

[4] = system: HeLa; conditions: Gynecologic cancer cell panel viability, ATPlite luminescence, 48 h; series mostly up to 57.5 µM
Method in brief: as §1

[5] = system: Hek293T; conditions: Gynecologic cancer cell panel viability, ATPlite luminescence, 48 h, control line for the selectivity index; series mostly up to 57.5 µM
Method in brief: as §1

[6] = system: JEG-3; conditions: Gynecologic cancer cell panel viability, ATPlite luminescence, 48 h; series mostly up to 57.5 µM
Method in brief: as §1

[7] = system: OV90; conditions: Gynecologic cancer cell panel viability, ATPlite luminescence, 48 h; series mostly up to 57.5 µM
Method in brief: as §1

[8] = system: PA-1; conditions: Gynecologic cancer cell panel viability, ATPlite luminescence, 48 h; series mostly up to 57.5 µM
Method in brief: as §1

[9] = system: SKOV3; conditions: Gynecologic cancer cell panel viability, ATPlite luminescence, 48 h; series mostly up to 57.5 µM
Method in brief: as §1

[10] = system: Tov-21-G; conditions: Gynecologic cancer cell panel viability, ATPlite luminescence, 48 h; series mostly up to 57.5 µM
Method in brief: as §1

[11] = system: Tov112D; conditions: Gynecologic cancer cell panel viability, ATPlite luminescence, 48 h; series mostly up to 57.5 µM
Method in brief: as §1

Measured: Potency

COc1cc([C@H]2OC[C@]3(OC(C)=O)[C@@H](c4ccc(O[C@@H]5O[C@H](CO)[C@@H](O)[C@H](O)[C@H]5O)c(OC)c4)OC[C@H]23)ccc1O
inactive: [1] | [2] | [3] | [4] | [5] | [6] | [7] | [8] | [9] | [10] | [11]

CC1=CCC2C(C)(CO)CCCC2(CO)C1CO (stereo not given)
inactive: [1] | [2] | [3] | [4] | [5] | [6] | [7] | [8] | [9] | [10] | [11]

CC(=O)OC1C(O)C(C)=C(CCC(C)CC(=O)O)C2(C)CCCC(C)(C)C12 (stereo not given)
inactive: [1] | [2] | [3] | [4] | [5] | [6] | [7] | [8] | [9] | [10] | [11]

CCn1nnnc1NCc1ccc(C(C)C)cc1
inactive: [1] | [2] | [3] | [4] | [5] | [6] | [7] | [8] | [9] | [10] | [11]

C[C@@H]1CC[C@]2(C(=O)O[C@@H]3O[C@H](CO)[C@@H](O)[C@H](O)[C@H]3O)CC[C@]3(C)C(=CCC4[C@@]5(C)C[C@@H](O)[C@H](O)C(C)(C)C5CC[C@]43C)C2[C@]1(C)O (stereo not given in full)
inactive: [1] | [2] | [3] | [4] | [5] | [6] | [7] | [8] | [9] | [10] | [11]

CC(C)C(C(=O)N1CCCC1C(=O)O)N(C)C(=O)C(O)Cc1ccccc1 (stereo not given) (H-[PhLac]-[NMeV]-Pro-OH; configuration not given here)
inactive: [1] | [2] | [3] | [4] | [5] | [6] | [7] | [8] | [9] | [10] | [11]

C[C@@H]1CC[C@]2(C)C3(C)CC[C@@]2(OC3=O)[C@@]12C[C@H](c1ccoc1)OC2=O
inactive: [1] | [2] | [3] | [4] | [5] | [6] | [7] | [8] | [9] | [10] | [11]

O=c1ccn(C2OC(CO)C(O)C2O)c(=O)[nH]1 (stereo not given)
inactive: [1] | [2] | [3] | [4] | [5] | [6] | [7] | [8] | [9] | [10] | [11]

C=C1CC[C@@H]2[C@](C)(CO[C@@H]3O[C@H](CO)[C@@H](O)[C@H](O)[C@H]3O)CCC[C@@]2(C)[C@@H]1CCC1=CCOC1=O
inactive: [1] | [2] | [3] | [4] | [5] | [6] | [7] | [8] | [9] | [10] | [11]

COc1c(C)c(C(=O)c2ccc(N)c(C(=O)O)c2)n2ccccc12
inactive: [1] | [2] | [3] | [4] | [5] | [6] | [7] | [8] | [9] | [10] | [11]

CC(=O)OC[C@@]12[C@H](O)C[C@@H](C)[C@]3(C[C@@H](c4ccoc4)OC3=O)[C@H]1C[C@H](O)C[C@]21CO1
inactive: [1] | [2] | [3] | [4] | [5] | [6] | [7] | [8] | [9] | [10] | [11]

COC(=O)C1=CO[C@@H](O[C@@H]2O[C@H](COC(=O)/C=C/c3cc(OC)c(O)c(OC)c3)[C@@H](O)[C@H](O)[C@H]2O)[C@@H]2C(CO)=CC[C@H]12
inactive: [1] | [2] | [3] | [4] | [5] | [6] | [7] | [8] | [9] | [10] | [11]

COc1ccccc1CC(C(=O)O)N(C)C(=O)c1ccccc1 (stereo not given)
inactive: [1] | [2] | [3] | [4] | [5] | [6] | [7] | [8] | [9] | [10] | [11]

CC(=O)OCC(=O)O[C@@H]1[C@H]2[C@@H](OC(=O)c3ccccc3)[C@@H](C)C[C@]2(O)[C@H](OC(C)=O)C2(C)[C@H]3CC(C)(C)C(=O)[C@@H]3CC1(OC(C)=O)[C@@H]2OC(C)=O (stereo not given in full)
inactive: [1] | [2] | [3] | [4] | [5] | [6] | [7] | [8] | [9] | [10] | [11]

O=C(O[C@H]1[C@@H]2C=CO[C@@H](O[C@@H]3O[C@H](CO)[C@@H](O)[C@H](O)[C@H]3O)[C@@H]2[C@@]2(CO)O[C@@H]12)c1ccc(O)c(O)c1
inactive: [1] | [2] | [3] | [4] | [5] | [6] | [7] | [8] | [9] | [10] | [11]

— PubChem BioAssay (NCATS)
